Experimental data: ChEMBL document CHEMBL4513216, “Probing the Open Global Health Chemical Diversity Library for Multistage-Active Starting Points for Next-Generation Antimalarials” (ACS Infect Dis, 2020)
The whole screen tested about 65,000 compounds, of which about 2,100 (3.2%) showed an effect of 50% or more. The median lay at about -52%. For the sample, strong results were picked, then their nearest neighbours and some compounds at random.

system: Plasmodium falciparum; experiment: Screen against P. falciparum Asexual Blood Stage (ABS), at 5uM; type: functional, Dd2; conditions: tested at 5 uM

| SMILES | INHIBITION |
| --- | --- |
| N#Cc1ccc(OC[C@]23COC[C@H]2CN(Cc2ccoc2)C3)nc1 | -15.7% |
| CC(c1ccccc1F)N1CCN(C(=O)Cc2ccncc2)CC1 (stereo not drawn) | -41.8% |
| NCC1(c2cccc(C(F)(F)F)c2)CCC1 | 26.1% |
| O=C(NCC1CCC2(CCNCC2)O1)C1CC1 (stereo not drawn) | 47.7% |
| O=S1(=O)CCC(n2cc(C3=CCN(CCN4CCCCC4)CC3)cn2)C1 (stereo not drawn) | 12.6% |
| O=C(NCCOc1cccc(Cl)c1Cl)N1CCC2(CC1)OCCO2 | -68.2% |
| CCC(O)CN1CCN(C(=O)Cc2cc(Cl)ccc2OC)CC1 (stereo not drawn) | -17.7% |
| O=C1CN(C(=O)c2ccc(F)cc2)CC(O)CN1Cc1cccs1 (stereo not drawn) | 88.8% |
| CN(Cc1cc2cc(F)ccc2[nH]1)c1cc(C2CCCNC2)ncn1 (stereo not drawn) | 84.2% |
| CCC1CCCN(Cc2nc(N)c3ccccc3n2)C1 (stereo not drawn) | 74% |
| CC(C)c1ocnc1C(=O)N1CCC2(CC1)OCCO2 | -39.3% |
| Cc1cc(CN2C[C@@H]3CN(Cc4ccsc4)CCO[C@@H]3C2)no1 | -101% |
| Cn1ccc(CN2CCOCC23CCNCC3)n1 | -75.7% |
| CCN1CCCC1CN(CCN(C)C)S(=O)(=O)c1ccccc1C#N (stereo not drawn) | 79.6% |
| CC(C)C[C@H](N)COc1cccc(F)c1Oc1ccc(Cl)cc1 | 86.5% |
| CC(C)N1CCC(N(C)c2ccnc(N(C)C)n2)CC1 | 39.1% |
| c1ccc(CCN2CCCC2c2cccc(Nc3nccs3)n2)cc1 (stereo not drawn) | 77% |
| c1cnc(NC[C@H]2OC[C@@H]3CCN(Cc4cccnc4)C[C@@H]32)nc1 | -37.6% |
| COc1cc(CNC(c2ccccc2)c2nccn2C)cc(OC)c1 (stereo not drawn) | 75.5% |
| Cc1ccccc1-n1cc(C2=CCN(CCn3cc[nH]c3=O)CC2)cn1 | -111% |
| N#CC1CCCN(c2nc(-c3ccccc3)nc3c2CCNCC3)C1 (stereo not drawn) | 79.9% |
| O=C(NC[C@]12COC[C@H]1CN(Cc1ccncc1)C2)c1ccno1 | -67.3% |
| Cc1nc(CC(=O)N2CCN(Cc3ccc(C#N)cc3)CC2)cs1 | -11.175% |
| Cn1cc(CN2CC[C@H]3[C@H]2CC(=O)N3Cc2ccncc2)cn1 | -2.65% |
| O=S(=O)(NC[C@H]1C[C@@H]2CCN1C[C@@H]2CN1CCCC1)c1ccc(Cl)cc1 | 89.4% |
| O=C1CO[C@@H]2CN(Cc3ccsc3)C[C@H]2N1Cc1ccncc1 | -56.6% |

| SMILES | INHIBITION |
| --- | --- |
| NC(=O)CN1CCCN(C(=O)COc2cccc(F)c2)CC1 | -58.7% |
| Cc1nc2c(C)cccc2cc1C(=O)N1CCC2(CCCNC2)C1 (stereo not drawn) | -31.7% |
| Fc1cccnc1O[C@H]1CN(Cc2ccoc2)[C@@H]2CCCO[C@H]12 | -26.7% |
| CCN1CCN(c2ccc(F)cc2C(C)NCc2cscn2)CC1 (stereo not drawn) | 81.1% |
| CC(C)CN1CC[C@@H]2[C@@H]1CCN2C(=O)N(C)C | -67.2% |
| CC[C@H](C)[C@@H](CO)NC(C)Cc1ccc(Cl)cc1 (stereo partly drawn) | 18.9% |
| CN1CC[C@H]2OCC[C@@]2(C(=O)NCCc2ccccn2)C1 | 12.7% |
| Cn1ccnc1CN1CCC2(CC(=O)N(c3ccccn3)C2)C1 (stereo not drawn) | -145% |
| Cc1ccc(-n2nnc(CC(=O)N3CCN(C4CC4)CC3)c2C)cc1 | -35.9% |
| Cc1noc([C@]23COC[C@H]2CN(Cc2cc(C)on2)C3)n1 | -5.88% |
| CN(Cc1cncnc1)[C@H]1CN(CC2CC2)[C@@H]2CCCO[C@@H]21 | 4.52% |
| Cc1[nH]c2c(C)cccc2c1CC(=O)N(C)CCN(C)C | 46.3% |
| Cc1cccnc1[C@H](C)Nc1nc(-c2cccnc2)nc2c1CNC2 | 78% |
| NC1CCc2nc(-c3ccncc3)nc(Nc3cccc(F)c3)c2C1 (stereo not drawn) | 84.2% |
| CNC(=O)[C@@H]1CN(Cc2ccccc2)C[C@H]1C(=O)c1ccc(F)cc1 | -109% |
| CC(=O)C1(c2ccccc2)CCN(C(=O)CC2CNCCO2)CC1 (stereo not drawn) | -44.7% |
| Cc1cc(CN2CCc3nc(-c4ccncc4)nc(O)c3CC2)c(C)s1 | 91% |
| CCCN1C[C@@H]2CC[C@H]1CN(C(=O)Cn1c(C)cc(C)nc1=O)C2 | -79.2% |
| c1cnnc(N2CCCC2CNCc2nc(-c3cccs3)no2)c1 (stereo not drawn) | 72.2% |
| COc1ccc(C2SCC(=O)Nc3ccsc32)cc1 (stereo not drawn) | -71.1% |
| N#Cc1ccc(NC2CCN(c3ncccn3)CC2)cc1C(F)(F)F | 5.54% |
| CN1CCn2c(-c3cccc(F)c3)cnc2C12CCN(CC1CC1)CC2 | 76.5% |
| Cc1cc(NC2CC3(CCN(Cc4csc(C)n4)C3)C2)ncn1 (stereo not drawn) | -142% |
| CCN1C(=O)C2(CCN(CCN(C)C)CC2)c2ccccc21 | -56.2% |
| c1cncc(COCC2CC[C@H]3[C@H]2OCCN3Cc2ccoc2)c1 (stereo partly drawn) | -12.2% |
| COc1ccc(CNC(C)Cn2cccn2)c(OC)c1OC (stereo not drawn) | -37.6% |

| SMILES | INHIBITION |
| --- | --- |
| Fc1cccnc1O[C@@H]1CN(Cc2ccco2)[C@@H]2CCCO[C@@H]21 | -48.2% |
| CNC(=O)c1ccc2c(c1)C1(CCN(CC3CC3)CC1)C(=O)N2 | -44.8% |
| COc1ccc(CNC(C)c2ccccc2Cl)c(OC)c1OC (stereo not drawn) | 75.6% |
| COc1cc(C(=O)NCC2(N(C)C)CCN(C)CC2)c2ccccc2n1 | 73.6% |
| O=C(Nc1cccnc1)[C@H]1CN(Cc2ccco2)C[C@H]2OCC[C@@H]12 | -115% |
| CC[C@H]1CN2CC[C@H]1C[C@@H]2CNCc1ccc(N(C)C)cc1 | 62.8% |
| Cc1cccc(CN2CCC23CCCNC3)n1 (stereo not drawn) | 12% |
| O=C1N(CCc2ccccc2)CCCC1(O)CNCc1ccc(F)cc1 (stereo not drawn) | 78.1% |
| CCC(CN1CCN(C)CC1)NC(=O)C1(c2cccc(F)c2)CC1 (stereo not drawn) | 77.1% |
| CN1CCN(Cc2cccnc2)Cc2cccnc21 | -65.7% |
| NCC1CCN(C2CCN(c3ccc(-c4ccco4)cc3)CC2)C1 (stereo not drawn) | 91% |
| Cc1noc(C)c1CN1CCO[C@H]2CNC[C@H]21 | -38.6% |
| CN1CCN(S(=O)(=O)c2ccc(Cl)c(Cl)c2)c2cnccc21 | 89.6% |
| COCCCNc1c(C#N)c2c(c3nncn13)CN(C)CC2 | -104% |
| Cc1cc(NC2CC3(CCN(Cc4ncccc4F)C3)C2)ncn1 (stereo not drawn) | -37.1% |
| Cc1cc(C)c(CNCC(O)c2ccc(F)c(F)c2)c(C)c1 (stereo not drawn) | 93% |
| COc1cccc(CNCc2ccccc2Cl)c1O | 77% |
| CCOc1ccc2ccccc2c1CNCC1CCNCC1 | 91.6% |
| CCS(=O)(=O)N1CCc2c(CN3CCOCC3)cncc2C1 | -10.2% |
| COc1ccccc1CC(C)N(C)CCS(C)(=O)=O (stereo not drawn) | 1.1% |
| Cc1ncc(CNCCO)c2cc(C(=O)c3ccc(Br)cc3)oc12 | 89.3% |
| c1cnc(N2CCO[C@H]3CN(CC4CCOCC4)C[C@H]32)nc1 | -125% |
| FC1(F)CCNCC12CCN(c1ccccn1)C2 (stereo not drawn) | 58.6% |
| CCC(O)Cn1cc(C2=CCN(Cc3ccc(OC)cc3)CC2)cn1 (stereo not drawn) | 68.7% |
| Cc1ccc(CC(=O)N2CCN(CC(O)C(C)(C)C)CC2)cn1 (stereo not drawn) | -202% |
| Fc1ccccc1CO[C@@H]1C[C@H]2CN(c3ncccn3)CCN2C1 | -67.9% |

| SMILES | INHIBITION |
| --- | --- |
| CCCn1cc(C(=O)NCCCC(N)=O)c2ccccc21 | -75% |
| CN(C)CCN1CCN(Cc2cccs2)Cc2cccnc21 | 77.1% |
| COCc1cncc2c1CCN(Cc1cccnc1)C2 | -107% |
| CC(O)CN1CCC(CNCc2cccc(C(F)(F)F)c2)CC1 (stereo not drawn) | 83.1% |
| Fc1ccccc1-c1cc(N2[C@@H]3CC[C@H]2CNC3)n2nccc2n1 | -59% |
| O=c1[nH]ccn1CCCN1CC=C(c2cnn(-c3ccccc3)c2)CC1 | -235% |
| Cc1nc2c(c(NC3CCN(Cc4ccccc4)CC3)n1)CCNCC2 | 78.7% |
| Cc1ccc(-n2cnnn2)cc1NCC(=O)Nc1cc(F)ccc1F | 72.3% |
| Cc1cccc(CN2CC[C@@H]3[C@@H]2CCN3C(=O)Cc2ccsc2)n1 | -115% |
| CC(C)(C)c1cc(=O)[nH]c(C2(N)CCCCC2)n1 | -114% |
| O=C(NCCc1ccncc1)[C@H]1CC[C@@H]2[C@@H](CCN2CC2CC2)O1 | -3.59% |
| Cc1n[nH]cc1C(=O)NCc1cccnc1N1CCc2ccccc2C1 | 75.3% |
| Cn1nc(CN2CCCCC(N)C2)c2c(Cl)cccc21 (stereo not drawn) | 66.2% |
| CCOC(=O)[C@@H]1[C@@H](c2ccccc2)CN2CCN(C(=O)N(C)C)C[C@H]12 | -64% |
| Cc1nccc([C@@H]2C[C@@H]3CCN(Cc4ccco4)C[C@H]3O2)n1 | -17.2% |
| c1ccc(CO[C@@H]2CC[C@H]3[C@H]2OCCN3Cc2ccsc2)nc1 | -80.3% |
| Cc1cccc(CO[C@@H]2CC[C@H]3[C@H]2OCCN3Cc2ccoc2)n1 | -50.4% |
| COC(=O)N1CCC(Nc2ccc(C#N)c(Cl)c2)C1 (stereo not drawn) | 22.4% |
| O=C(NCc1cccnc1)C1=NOC2(CCCN(CCO)C2)C1 (stereo not drawn) | -58.4% |
| O=C(C1CCC1)N1CCN(Cc2cccnc2)[C@H]2CS(=O)(=O)C[C@H]21 | -17.6% |
| O=C(O)[C@H]1CN(Cc2ccccc2)C[C@@H]1C(=O)c1ccccc1 | -40.5% |
| CC(Cc1cccc(Cl)c1)NC(=O)Nc1cnn(CC(N)=O)c1 (stereo not drawn) | -5.01% |
| COc1cccc2c(=O)n(C3CCCNC3)cnc12 (stereo not drawn) | -35.5% |
| CCN1CCNC(=O)C12CCN(C(=O)c1ccccn1)CC2 | -86.3% |
| Cc1ccc2c(c1)CN(C(=O)c1cccs1)C(CN(C)C)CO2 (stereo not drawn) | 77.3% |
